# Sampled rows, rich in hits. Any-hit rate of the full collection: about 1.4%.
# HTR5A ag: counter-screen for OPRM1-OPRD1 agonists: human HTR5A agonism; P47898; HTR5A agonist assay, luminescence, cell-based; activation, % at 9.3 µM; actives 0.61% (n = 340,000); AID 504692; in the data active means activation mostly above about 9.5%, no sharp cut-off; inactive means mostly below about 7.6%;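 further: 0% = cells with vehicle only and 100% = reference agonist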
# Target sequence (P47898 whole entry, looked up): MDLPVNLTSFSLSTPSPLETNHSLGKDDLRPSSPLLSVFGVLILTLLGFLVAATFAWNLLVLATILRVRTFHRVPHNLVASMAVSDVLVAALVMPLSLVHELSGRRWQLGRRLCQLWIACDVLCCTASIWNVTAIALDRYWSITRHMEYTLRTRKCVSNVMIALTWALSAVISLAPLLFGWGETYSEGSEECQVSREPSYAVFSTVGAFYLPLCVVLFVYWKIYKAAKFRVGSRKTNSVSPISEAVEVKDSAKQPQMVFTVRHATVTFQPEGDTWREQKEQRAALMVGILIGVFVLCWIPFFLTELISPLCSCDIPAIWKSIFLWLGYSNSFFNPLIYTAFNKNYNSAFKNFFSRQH
# MOR-DOR ag-1: OPRM1-OPRD1 heterodimerization agonism | P35372+P41143 | cells, luminescence | activation, % at 9.3 µM | actives 0.3% (n = 340,000);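 further: 0% = vehicle-treated cells and 100% = reference agonist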
# HTR5A inv ctr: HTR5A inverse agonism, opioid heterodimer counter-screen; P47898; HTR5A cell line, luminescence; inhibition, % at 9.3 µM; actives 0.083% (n = 340,000); AID 504634; in the data active means inhibition mostly above about 23%, no sharp cut-off; inactive means mostly below about 18%;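 further: 0% = cells with DMSO and 100% = no-cell wells with DMSO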
# beta cell repl: inducers of beta-cell replication in MIN6 cells. MIN6 cells proliferation, ATPlite luminescence, 48 h; cells starved in 0.2% serum; 100% = growth in 10% serum. proliferation, % at 10 µM. actives 0.29% (n = 330,000). AID 2380;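 active means compounds whose signal lies at least 3.5 SD above the mean of all wells on their plate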;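 further: 0% = DMSO-treated cells in low-serum medium and 100% = 10% serum control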
# MOR-DOR inv ag: inverse agonist of human OPRM1-OPRD1 heterodimerization | cell-based MOR-DOR heterodimer luminescence, inverse agonism | inhibition, % at 9.3 µM | actives 0.21% (n = 340,000); in the data active means inhibition above about 22%, passing the limit was not always enough;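 further: 0% = cells with DMSO and 100% = wells without cells with DMSO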
# pCIP destab: lowers stability of the mouse p/CIP coactivator protein; decrease of EGFP signal, % at 10 µM; actives 0.01% (n = 290,000); F442A p/CIP-EGFP cells, EGFP fluorescence, 16 h;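 active means EGFP signal decrease of at least 30% at 10 µM or well 3 SD below plate mean, unless failing retest; inactive means the rest, including hits failing retest or dose response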
# MOR-DOR ag-2: promotes OPRM1-OPRD1 heterodimerization in HTR5A counter-screen. activation, % at 9.3 µM. AID 504913. actives 13% (n = 800). U2OS counter-screen cells, complementation luminescence, 3 h. shares compounds with HTR5A ag
# HTR5A ag confirm: confirmation of human HTR5A agonists; shares compounds with HTR5A ag; HTR5A agonist cell assay, luminescence; activation, % at 9.3 µM; actives 17% (n = 800); AID 504915; in the data active means activation above about 17%;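 further: 0% = cells with vehicle only and 100% = full reference agonist response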
# * hit, by the source's call; / = no result shown. Unless noted, no stated cut-off is given here; in the data, active means activation above about 18%; inactive means the rest.
SMILES,HTR5A ag,MOR-DOR ag-1,HTR5A inv ctr,beta cell repl,MOR-DOR inv ag,pCIP destab,MOR-DOR ag-2,HTR5A ag confirm
CC(=O)Nc1nc2n(n1)C(c1ccc(F)cc1)C=C(c1ccccc1)N2 (stereo unspecified),5,-2,-8,0,13,-9,/,/
Cc1cc(=O)c(C(=O)O)nn1-c1ccccc1C(F)(F)F,15*,0,-4,3,0,-16,0,-2
C[C@H](CO)N1C[C@H](C)[C@@H](CN(C)C(=O)Nc2ccc3c(c2)OCO3)Oc2ccc(NC(=O)Nc3ccc4c(c3)OCO4)cc2C1=O,1,-1,-3,-3,6,/,/,/
O=C(CSc1nnc(NC(=O)c2cccc(Cl)c2)s1)NCC1CCCO1 (stereo unspecified),2,-2,-5,-3,10,5,/,/
CCOc1ccc(N2CC(C(=O)NCCc3c[nH]c4ccc(OC)cc34)CC2=O)cc1 (stereo unspecified),20*,2,-59,-3,-17,-3,0,0
COc1ccc2ncc(S(=O)(=O)c3ccccc3)c(N3CCN(c4ccccc4)CC3)c2c1,8,2,33,0,-8,3,/,/
Cc1cc(C)c(C(=O)Nc2ccc(Br)c(C(F)(F)F)c2)c(C)c1,18*,8,-13,-5,-46,-11,0,0
Cc1ccc(NC(=O)c2cccc(NC(=O)CCC(=O)O)c2)cc1C,-3,-1,9,0,6,-10,/,/
O=C(c1ccccc1F)N(Cc1ccccc1)C1CCS(=O)(=O)C1 (stereo unspecified),-2,1,1,-2,-7,-1,/,/
O=C(CNC(=O)c1cccs1)Nc1ccc(N2CCOCC2)cc1,2,-2,23,-3,8,/,/,/
COc1ccc(Cn2c(N)c(S(=O)(=O)c3cccs3)c3nc4ccccc4nc32)cc1,15*,3,-5,-2,-13,-3,3,3
CCN1CCN(c2ccc(NC(=O)c3ccc(Br)o3)cc2)CC1,-2,-2,-2,-5,10,3,/,/
CCOc1ccc2nc(NC(=O)Nc3ccccc3)sc2c1,20*,3,-55,-1,-21,-6,4,0
COc1ccc(NC(=O)CN(C)C(=O)/C=C/c2ccc(OCc3ccccc3)cc2)cc1,24*,10,-51,-6,-83,-2,2,1
NC(N)=NC(=O)c1nc(Cl)c(N)nc1N,-5,-1,-36,-2,7,-9,/,/
COC(=O)C1=C(C)N(CCc2c[nH]c3ccc(OC)cc23)C(=O)C1,17*,1,-32,-1,-3,6,3,42*
COc1ccc2[nH]cc(CCNC(=O)C3CC(=O)N(c4ccc(Cl)cc4)C3)c2c1 (stereo unspecified),33*,2,-87,0,-12,2,1,0
CCc1ccc(/C=C/C(=O)c2cc(Br)ccc(=O)c2O)cc1,17*,6,5,-6,-33,-17,42*,5
CC(C)(C)OC(=O)N1CCC(NC(=O)c2ncn(Cc3ccccc3)c2C(=O)NC2CCN(C(=O)OC(C)(C)C)CC2)CC1,15*,2,-25,-7,-11,/,5,10
CC(=O)c1cc2c(cc1F)C(C)(C)CCC2(C)C,-1,-2,3,/,8,/,/,/
CCn1ncc(/C=N\NC(=O)c2csc3ccccc23)c1C,18*,-3,-71,-1,16,2,49*,-4
CC1CC(=O)Nc2ccccc2N1C(=O)CSc1nnnn1C(C)C (stereo unspecified),-5,0,12,-2,1,/,/,/
COC(=O)CCC[C@H]1CC2(C[C@H](CCCO[Si](C)(C)C(C)(C)C)N1C(=O)OC(C)(C)C)OCCO2,16*,-1,-40,-7,5,/,119*,2
COc1ccc2ncccc2c1Cc1c(OC)ccc2ncccc12,-2,-1,7,/,3,/,/,/

# Assay outcomes from PubChem BioAssay.
